{
  "source": "paper PMC12136788",
  "binders": {"B1": {"name": "ENSG00000198589:be:win_3051|CDS|ENSG00000198589|bound_else_gene|NA|bound_elsewhere_windowed (ssRNA)", "RNA": "GGGAGUUCUACAGUCCGACGAUCAGAAAUGAAAGCUGAGCAAGAAAAUCAGGAGUUACCAGAUGAAGGCACUUUGGAAGAAACACUGACAAAUGAGACAAGGAAUGCAGAUGAUUUAGAAGUAUCUUCUGACAUAAUAGAAGCCAACAGAGGAUUGAGCAUCA"}, "B2": {"name": "chr8:58582127:58582250:+|3pUTR|ENSG00000137575|unk|total|mutant (ssRNA)", "RNA": "GGGAGUUCUACAGUCCGACGAUCUUCAUAUUACUUCCGUUCUACCGCAUACUUGCAUCUUUAACAUGCUAUCACCGUACAUUCCGAAUGAUUGCCUUUGAUUUUUUUUUUAAAUUCUGUGUGUGUGUGUGUAAAAUGCCAAUUCAACAGAGGAUUGAGCAUCA"}, "B3": {"name": "chr3:44491765:44499181:-|three_prime_utr|ENSG00000178917|control|control|control (ssRNA)", "RNA": "GGGAGUUCUACAGUCCGACGAUCACUAAUCACAGUGGAGACCAUACCUACUUGCUUUUCCUUGGGUCACUAAGGUGGGAGAGUAGGUGCAACUUAGUCUGAUCCUUACUUAGUAGGAAAUUGGGGAUUACAUCUGUCAUUAACCAACAGAGGAUUGAGCAUCA"}, "B4": {"name": "chr11:59152587:59152688:+|CDS|ENSG00000166801|msi1|FALSE|unique (ssRNA)", "RNA": "GGGAGUUCUACAGUCCGACGAUCAUUGAAAACUUCAAGAAAAAAAUGAAAGUAAAAAAUGGGGAAACAUUAUUUGAAUUGCAUAGAACAACGUUUGGGAAAGUAACAAAAAAUUCUUCUUCGAUUAAAGUAGUGAAACUUCUUCAACAGAGGAUUGAGCAUCA"}, "B5": {"name": "chr3:98797769:98798349:-|3pUTR|ENSG00000057019|msi1|total|mutant (ssRNA)", "RNA": "GGGAGUUCUACAGUCCGACGAUCUUGUUUUUGAUACCUCCUGGCAGCUUCCAUGUCACCACUUGUUCAUACCUGCCCAGAGCCCGUUUCCGACAUGGCAAAACCGAAAUCAUCUGUAAUUUAUCCGCUAACAAUGUAAAACCACAACAGAGGAUUGAGCAUCA"}, "B6": {"name": "chrX:71101288:71101389:+|CDS|ENSG00000184481|unk|FALSE|unique (ssRNA)", "RNA": "GGGAGUUCUACAGUCCGACGAUCGGAGGCCCUGCUCACCUCUGAUACGCCACCACCCCCUGCUGACGUCCUCAUGACCCAGGUAGAUCCCAUUCUGUCCCAGGCUCCGACUCUUCUGUUGCUGGGGGGGCUUCCUUCCUCCAGCAACAGAGGAUUGAGCAUCA"}, "B7": {"name": "ENSG00000198589:be:win_9451|3pUTR|ENSG00000198589|bound_else_gene|NA|bound_elsewhere_windowed (ssRNA)", "RNA": "GGGAGUUCUACAGUCCGACGAUCUUAAACUAUCAUCUCCACCUUCCUUUUGAUUAGCAAUUUGUACUAAGAAACGAAACAAUGUUAUUUGGUGGUGUAUAAUUCUACUUUUCUAGUAGAUUACUGUGUGGAAUUCUGUGAAAACAACAGAGGAUUGAGCAUCA"}, "B8": {"name": "chr16:57253408:57253449:+|3pUTR|ENSG00000102931|msi1_unk|FALSE|overlapping (ssRNA)", "RNA": "GGGAGUUCUACAGUCCGACGAUCUGUGUGGUAGAUUACUUAUCAGAAAACAUAUAUGUCAUCUCUAGAACGAAGAAAAAGCAUAGUAGUUCAAUUCCCAGUGUGUCCCUUUGAUUUUUUUUUUUUAAUAGUAAAAAUAAGAAUCAACAGAGGAUUGAGCAUCA"}, "B9": {"name": "chr6:73594753:73594854:-|3pUTR|ENSG00000119899|unk|FALSE|unique (ssRNA)", "RNA": "GGGAGUUCUACAGUCCGACGAUCGGUUCACAUACCUGCCUGCUAGUCGGGCAACAUGAAGUAGGACAGUUCUGUUGAUUUUUUAGGGCCAUACUAAAGGGAAUGAGCUGAAACAGACCUCCUGAUACCUUUGCUUAAUUAAACCAACAGAGGAUUGAGCAUCA"}, "B10": {"name": "chr22:45843749:45843850:+|3pUTR|ENSG00000130638|msi1|FALSE|unique (ssRNA)", "RNA": "GGGAGUUCUACAGUCCGACGAUCAAAUUGCAAGUGUUUGAAGAUUUAUAAGUACAAAUUUGGGAACAUACAAAUCUUUUAGGUAGUAGAGUUUAACGUGUAUAAGCUAAAAGUGAAAGUAACUGAGUGUUCUCUUGUUUCUUUCAACAGAGGAUUGAGCAUCA"}, "B11": {"name": "chrX:71300841:71300885:+|3pUTR|ENSG00000147140|msi1_unk|total|mutant (ssRNA)", "RNA": "GGGAGUUCUACAGUCCGACGAUCCCCCAUAUAUUACCCCUUCAUGUCCUAAAGAAGACAUUUUCUCUCCGAGAUUUUCAUUUCCGUGUAUCUUUAAAAAAAAAUCUUGUGUUAACUUGCCUCCAUCUUUUUCUUGGGUGAGGACAACAGAGGAUUGAGCAUCA"}, "B12": {"name": "chr2:16549458:16552935:-|three_prime_utr|ENSG00000197872|control|control|control (ssRNA)", "RNA": "GGGAGUUCUACAGUCCGACGAUCUUGCUACUGGAGUCCUUUAACAACAUCUAUAACGAUAAAAAAUUCCUAAUUGUUUGUGGUAGUAUUUUAAUUCUAGAUGUGUUAUCUCUCUGGGAAGUAUAGUUUAUAGAAACACAAAAUCAACAGAGGAUUGAGCAUCA"}, "B13": {"name": "chrX:71300841:71300885:+|3pUTR|ENSG00000147140|msi1_unk|FALSE|overlapping (ssRNA)", "RNA": "B11 RNA with C68U, C69A, C83U, C84A"}, "B14": {"name": "chr14:51255895:51255996:+|3pUTR|ENSG00000139921|msi1_unk|FALSE|overlapping (ssRNA)", "RNA": "GGGAGUUCUACAGUCCGACGAUCGUGAAUCCAUUAGAUUUACAGUAUCGUAAUAUACAAGUUUUCUUUAAAGCCCUCUCCUUUAGAAUUUAAAAUAUUGUACCAUUGAAGAGUUUGGAUGUGUAACUUGUGAUGCCUUAGAAACAACAGAGGAUUGAGCAUCA"}, "B15": {"name": "chr5:111496093:111496242:-|3pUTR|ENSG00000164211|unk|FALSE|unique (ssRNA)", "RNA": "GGGAGUUCUACAGUCCGACGAUCUUUACAUGUAUAGUUAAAUAUUAAAAUUCAUCUCUUGCAGUUCAAUAAAAGCUAUAGUAUAGAUUUUAUUUUUAAGAAGUUUAUAUAAUUCUUUUGUGAACCAAUAUGUAAAACUAGAAUCAACAGAGGAUUGAGCAUCA"}, "B16": {"name": "ENSG00000139428:stop:overlap|stop_codon|ENSG00000139428|stop_codon|NA|stop_codon (ssRNA)", "RNA": "GGGAGUUCUACAGUCCGACGAUCUAUUACUAUUCUUAACACUUACCUGUUCCUGGCUACCAUUUCUCCAUGGCGGGCCUGACUAGGUUUGCUCUGGAAUUAGUCACAGAAAAGGGCCAUACAUUUGCCGAAGAGCUUCAGAAACAACAGAGGAUUGAGCAUCA"}, "B17": {"name": "ENSG00000070961:be:win_3151|CDS|ENSG00000070961|bound_else_gene|NA|bound_elsewhere_windowed (ssRNA)", "RNA": "GGGAGUUCUACAGUCCGACGAUCACAUUACUCUGGGGCCAGCUUAUUUCAACAAUUCCAACUAGCCGUUUAAAAUUCCUCAAAGAAGCUGGUCAUGGAACACAAAAGGAAGAAAUACCUGAGGAGGAAUUAGCAGAGGAUGUUCAACAGAGGAUUGAGCAUCA"}, "B18": {"name": "chr16:57253408:57253449:+|3pUTR|ENSG00000102931|msi1_unk|total|mutant (ssRNA)", "RNA": "B8 RNA with U31C, A32C, U65C, A66C, U83C, A84C, U86C, A87C, U128C, A129C"}},
  "note": "Residue numbers refer to the chain shown, from its start. The full ranking holds about 5,800 sequences; the median of “enrichment r” is about 0.54, and the highest 2% start at about 16. Many of the other results were omitted from the sample, so the highest values are more common in it than they were.",
  "data": [
    {"target": "MSI1 full-length (mouse, UniProt Q61474 1-362)", "sequence (Q61474 whole entry)": "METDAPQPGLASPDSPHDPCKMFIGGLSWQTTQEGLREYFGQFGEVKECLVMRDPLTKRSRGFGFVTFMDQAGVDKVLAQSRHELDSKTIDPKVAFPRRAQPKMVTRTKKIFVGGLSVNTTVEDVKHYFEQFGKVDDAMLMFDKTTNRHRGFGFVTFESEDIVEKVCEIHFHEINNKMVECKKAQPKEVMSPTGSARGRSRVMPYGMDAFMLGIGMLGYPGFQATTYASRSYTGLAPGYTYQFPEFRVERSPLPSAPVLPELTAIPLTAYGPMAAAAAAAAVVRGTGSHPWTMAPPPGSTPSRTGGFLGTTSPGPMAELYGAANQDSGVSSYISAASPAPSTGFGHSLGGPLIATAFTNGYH", "experiment": "nsRBNS (natural sequence RNA bind-n-seq); RBNS binding buffer (assumed for nsRBNS): 25 mM Tris pH 7.5, 150 mM KCl, 3 mM MgCl2, 0.01% Triton X-100, 500 ug/ml BSA, 20 U/ml SUPERase-In, 4 C; UNK is unkempt and MSI1 is Musashi-1; names of the RNAs are library labels; protein concentration not given here; high values mean tight binding", "units": {"binding signal": "enrichment R"}, "values": [
      {"binder": "B1", "binding signal": 0.825},
      {"binder": "B2", "binding signal": 0.478},
      {"binder": "B3", "binding signal": 0.646},
      {"binder": "B4", "binding signal": 0.574},
      {"binder": "B5", "binding signal": 0.808},
      {"binder": "B6", "binding signal": 0.429},
      {"binder": "B7", "binding signal": 1.55},
      {"binder": "B8", "binding signal": 21},
      {"binder": "B9", "binding signal": 0.746},
      {"binder": "B10", "binding signal": 7.75},
      {"binder": "B11", "binding signal": 0.906},
      {"binder": "B12", "binding signal": 25},
      {"binder": "B13", "binding signal": 16.5},
      {"binder": "B14", "binding signal": 5.27},
      {"binder": "B15", "binding signal": 2.64},
      {"binder": "B16", "binding signal": 18.8},
      {"binder": "B17", "binding signal": 0.641},
      {"binder": "B18", "binding signal": 0.465}
    ]}
  ]
}
